GDH-TPI inh: GDH-TPI coupled enzyme inhibition counter-screen | GDH-TPI coupled enzyme counterscreen, NADH absorbance | inhibition, % at 4.8 µM | 360,000 compounds, 1.2% hits | AID 588335; in the data active = inhibition above about 30%;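 also: 0% = DMSO wells and 100% = wells lacking the enzyme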
Mtb FBA inh: inhibitors of M. tuberculosis fructose-bisphosphate aldolase. purified M. tuberculosis FBA, fluorescence read-out. P9WQA3. inhibition, % at 1 µM. 360,000 compounds, 2.3% hits; in the data active = inhibition above about 27%;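 also: 0% = vehicle and 100% = reference inhibitor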
Target sequence (P9WQA3 whole entry, looked up): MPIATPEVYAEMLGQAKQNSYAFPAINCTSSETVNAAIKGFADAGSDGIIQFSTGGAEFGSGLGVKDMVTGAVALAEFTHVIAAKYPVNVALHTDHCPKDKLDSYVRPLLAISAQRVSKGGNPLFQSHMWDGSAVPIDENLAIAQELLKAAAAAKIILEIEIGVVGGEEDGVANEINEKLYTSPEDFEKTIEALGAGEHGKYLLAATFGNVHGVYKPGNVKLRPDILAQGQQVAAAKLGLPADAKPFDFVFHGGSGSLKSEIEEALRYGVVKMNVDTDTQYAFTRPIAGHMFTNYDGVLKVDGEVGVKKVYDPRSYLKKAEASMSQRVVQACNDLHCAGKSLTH
PrPC TRFRET: reduces human prion protein on the cell surface. P04156. cell surface PrPC, TR-FRET read-out. inhibition, % at 13.8 µM. 370,000 compounds, 0.43% hits; in the data active = inhibition above about 24%; also: 0% = median of the test wells and 100% = reference compound wells
RecA splice inh: blocks M. tuberculosis RecA intein splicing; 290,000 compounds, 0.75% hits; cell-free RecA intein splicing, fluorescence; P9WHJ3; inhibition, % (test concentration not listed); in the data active = inhibition above about 30%;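 also: 0% = vehicle wells and 100% = reference inhibitor control wells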
BJeLR lethal: BJeLR cell viability loss | 300,000 compounds, 0.17% hits | BJeLR (HRASV12) viability, CellTiter-Glo ATP luminescence, 48 h | AID 1554 | inhibition, % (test concentration not listed); in the data active = inhibition above about 50%
* marks the source's active call; other numbers are inactive results; i = inactive; · = no result given; + = active, no number. Rows were chosen to be rich in hits. Some 4.2% of all compounds tested hit in one or more screens of this group.

SMILES	GDH-TPI inh	Mtb FBA inh	PrPC TRFRET	RecA splice inh	BJeLR lethal
N#Cc1cc(C#N)c(N2CCN(c3ccccn3)CC2)nc1N	32*	0	-6	-2	-5
O=[N+]([O-])c1ccc(O)c(C=Nc2ccc3nc(-c4ccccc4)[nH]c3c2)c1	21	+	-4	4	5
O=C(CSc1nc2ccccc2n1Cc1ccccc1Cl)NN=C/C(Br)=C/c1ccccc1	·	·	-6	·	·
O=C(NC1CCCCC1)c1ccc2ccccc2c1	2	0	8	·	·
CCOC(=O)c1cc2c(=O)n3cccc(C)c3nc2n(CC(C)C)c1=NC(=O)c1ccco1	13	+	-31	i	6
CCOc1ccc(/C=N/Nc2nc(=O)[nH]nc2C)cc1OC	33*	-4	3	-6	-3
Cc1ccsc1/C=N/NC(=O)c1nnn(-c2nonc2N)c1-c1ccccc1	38*	-1	-3	-3	10
COc1cccc(-c2nn(C)c3sc(C(=O)NCc4ccco4)cc23)c1	17	48*	7	3	3
COc1ccccc1C1CC(c2ccco2)=NN1c1ccccc1 (stereo not given)	12	148*	-3	-1	-40
CNc1cncc(-c2ccc(F)c(F)c2)n1	23	168*	-1	·	·
CC(C)NC(=O)N[C@@H]1C[C@@H]2O[C@@H](CO)CC[C@@H]2O[C@@H]1CCc1ccc(-c2ccccc2F)cc1	·	·	-6	·	·
O=C(CN1CCN(c2nc(-c3ccccc3)cs2)CC1)Nc1ccc(Cl)cc1	·	·	9	·	·
CCOc1ccccc1N1C(=O)NC(=O)/C(=C/c2ccc3c4c(cccc24)CC3)C1=O	24	38*	4	2	-4
Cc1cccc(CN2C(=O)N/C(=C/c3cc(C)n(-c4cc(C)ccn4)c3C)C2=O)c1	31*	1	·	0	7
Cc1ccc(S(=O)(=O)N2c3ccccc3C[C@H]2CC=C(c2ccccc2)c2ccccc2)cc1	·	·	6	·	·
Cc1ccc(N2CCN(S(=O)(=O)c3c(C)nc4scc(C)n4c3=O)CC2)c(C)c1	31*	-5	-1	6	-5
O=C1c2cc([N+](=O)[O-])ccc2-c2ncccc21	9	0	-32	46*	-9
COCc1cc(N2CCNC[C@H]2C)ccc1N1CCS(=O)(=O)CC1	·	·	1	·	·
CCOC(=O)[C@@]12CCC3=C1N(CCC3)C(=O)[C@H](CC(=O)NCCCOC)C2	·	·	-4	·	·
COc1ccc(/C(C)=N/NC(=O)C2CC2)cc1	-1	1	4	2	-18
O=C(CSc1nnc(-c2cccnc2)n1Cc1ccco1)Nc1cc(Cl)ccc1F	·	·	9	·	·
CCCCn1nc2cc(C(=O)NCc3ccccc3OC)ccc2c1OCC	-8	19	2	1	10
CC(=O)Nc1ccc2nc(NC(=O)c3ccco3)sc2c1	32*	-1	3	-1	7
COc1ccc(OC)c(N2C(=O)C(Cl)=C(N3CCOCC3)C2=O)c1	30	-6	3	70*	-10
CN(C)/C=C1\N=C(c2ccc(Cl)cc2Cl)OC1=O	20	-2	-3	-1	17
SMILES	GDH-TPI inh	Mtb FBA inh	PrPC TRFRET	RecA splice inh	BJeLR lethal
CCCCc1c(C)c(C#N)c2nc3ccccc3n2c1Cl	·	·	·	20	128*
N#CC(c1ccc(O)cc1)N1CCOCC1 (stereo not given)	31*	-1	0	-2	7
COc1ccc(CN2C[C@@]3(O)CC[C@@H](O)[C@@H](OC)[C@@H]3[C@@]2(C)[C@H](O)CC=C(C)C)cc1	·	·	-7	·	·
CN1C2=N[C@H](c3ccc(Br)cc3)CC(=O)N2/C(=C\c2ccccc2)[C@@H]1c1ccccc1	·	·	14	·	·
CN(C)S(=O)(=O)c1cccc(NC(=O)c2cncc(Br)c2)c1	-4	0	10	-5	-15
O=C1N/C(=N\S(=O)(=O)Cc2ccccc2)S/C1=C/c1cccc([N+](=O)[O-])c1	49*	3	-14	7	-2
COc1cccc(-c2nc(-c3ccccn3)no2)c1OC	0	-3	-7	2	1
CC(C)[C@H](NC(=O)[C@@H]1CCCN1)C(=O)N1CCC2CCN(S(=O)(=O)c3ccccc3)CC21 (stereo not given in full)	·	·	-5	·	·
CCCn1c(=NC(=O)c2ccco2)c(C(=O)OCC)cc2c(=O)n3ccccc3nc21	19	+	-37	-132	-6
NC(=O)c1ncn([C@@H]2O[C@H](C(=O)N3CCN(Cc4ccccn4)CC3)[C@@H](O)[C@H]2O)n1	·	·	3	·	·
CCC(=O)NC(=S)Nc1ccc(NC(=O)c2cc3ccccc3o2)c(OC)c1	32*	1	7	0	-3
O=C(NN1C(=O)/C(=C/c2cccs2)SC1=S)c1ccncc1	34*	-7	-1	2	2
O=C(O)c1ccc(N2N=C(c3ccccc3)CC2c2ccccc2)cc1 (stereo not given)	32*	+	6	-429	8
CC1CN(Cc2cc(=O)oc3cc(O)ccc23)CC(C)O1 (stereo not given)	7	161*	-1	-89	-12
O=c1[nH]c(=O)n(Cc2ccc(F)cc2)c(O)c1C=NCCCn1ccnc1	-6	5	0	-1	-3
COCCOC(=O)c1c(C)oc2ccc(OCc3cc(C(=O)OC)oc3C)cc12	7	4	-5	3	5
O=C(N/N=C/C=C\c1cccc([N+](=O)[O-])c1)c1ccccn1	34*	-6	-8	2	6
COc1ccc(/C=C/C(=O)Nc2cc(S(=O)(=O)N3CCOCC3)ccc2OC)cc1	31*	-3	10	·	·
CC(=O)c1ccc(NC(=O)NC2CCCCN(Cc3ccc(Cl)cc3)C2=O)cc1 (stereo not given)	·	·	1	·	·
Cc1ccccc1C(=O)N(Cc1ccccn1)CC1CCCO1 (stereo not given)	·	·	1	·	·
CN(C)c1ccc(/C=N/n2c(-c3ccccc3Br)n[nH]c2=S)cc1	54*	0	-5	-1	-9
O=C(NCc1cccs1)O[C@H]1CC[C@@]23CCCN2C(=O)CCC[C@H]3C1	·	·	3	·	·
CCOC(=O)C1CCN(C(=O)COC(=O)c2nc3nc(C)cc(C)n3n2)CC1	3	2	7	-6	8
COc1cc(C(=O)N/N=C/c2cn(Cc3cccc(F)c3)c3ccccc23)ccc1O	35*	4	6	0	3
CCOC(=O)c1cc2c(=O)n3cccc(C)c3nc2n(CCOC)c1=NC(C)=O	1	+	-7	·	4
Oc1c(N=Nc2ccccn2)ccc2ccccc12	7	-1	-32	7	61*
COc1ccc(-c2nc3ccc(C)cn3c2Cc2ccccc2)cc1OC	·	90*	4	·	·
Cc1nn(-c2ccccc2)c(Cl)c1/C=N/NC(=O)c1cccnc1	9	0	5	-1	2
O=C(/C=C/c1ccco1)NC(=S)Nc1ccccc1N1CCCC1	27	-5	-1	-6	-9
